Results reported in the supplement of paper PMC10338343.
± gives the standard deviation.

test system: EfPiwi piRISC loaded with L1MC piRNA (26 nt); assay: pre-steady-state target cleavage rate (min^-1); auxiliary factor: 500 nM Ephydatia muelleri Gtsf1; guide: L1MC piRNA 5'p-UAACUAAAUACUAUGCAAGCUGUAGG; MIWI and MILI are mouse PIWI proteins and EfPiwi is from a freshwater sponge; tags in brackets are library labels; higher = faster piRNA-guided slicing of the target
Description: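 Cleave-'n-Seq: a library of target RNAs (target site in constant flanks) at […] was incubated with 1 nM active freshwater sponge Ephydatia fluviatilis Piwi piRISC (synthetic 5'-monophosphorylated piRNA guide) with or without 500 nM EmGtsf1 at 33 °C for 1 min to 16 h. Uncleaved targets were sequenced and the pooled three trials fitted to a burst-and-steady-state model to give the pre-steady-state cleavage rate (min^-1). Sequence is the target site only. Fits with R² ≤ 0 are excluded.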

Sequence	pre-steady-state target cleavage rate
UCCUGGAACUGCUUGCAUAGUAUUUAGAAA	0.00485 ± 0.0026
UCCUGGAACAGCAUGCAUAGUAUAUAGUUA	0.0106 ± 0.005
UCCUGGAUCAGCUUGCAUAGUAUUUUAGUUA	0.0214 ± 0.0071
UCCUGGUACAGCUUGCAAGUAUUUAGUUA	0.00546 ± 0.0031
UCCUCCUACAGCUUGCAUACUAUUAAGUUA	0.00391 ± 0.0027
UCCUGGAUGUCGAACCAUAGCUAUUUAGUUA	< 0.0001
UCCUCCUACAGCUUGCAUAGUAUUUACAAA	0.00422 ± 0.003
UCCUGGUUCAGCUUGCAUACUAUUUAGUUA	0.00751 ± 0.0031
UCCUGGAUCCAGCUUGCAUAGUAUUUAGUUA	0.126 ± 0.022
UCCUGGUACAGCUUGCAUAGUAUUUAGUUA [g2:g24:cont:t1A]	0.0865 ± 0.024
UCCUCCUGACAGCUUGCAUAGUAUUUAGUUA	0.0255 ± 0.008
UCCUGCUACAGCUUGGUUAGUAUUUAGUUA	0.0105 ± 0.0033
UCCUGGAUCAGCUUGCAUAGUUUUUAGUUA	0.00592 ± 0.0018
UCCUCCUACAGCUUGCAAAGUAUUUUGUUA	0.00453 ± 0.0028
UCCUGGUACUGCUUGCAUAGUAUUUACAAA	0.00278 ± 0.0027
UCCUGGAACAGCUAGCAUAGUAUUUAGUUA	0.015 ± 0.0041
UCCUGGUACAGGUAGCAUAGUAUUUAGUUA	0.00853 ± 0.0036
UCCUGGAUGUCGAACCAUAGUCUUUAGUUA	< 0.0001
UCCUGGAUCAGCUAGCAUAGUAUUAAGUUA	0.00318 ± 0.002
UCCUGGAUCAGCUUGCAAACUAUUUAGUUA	0.00476 ± 0.003

Sequence	pre-steady-state target cleavage rate
UCCUGGAUCAGCCUGCAUAGUAUUUAGUUA	0.0209 ± 0.006
UCCUGCUACAGCUAUGCAUAGUAUUUAGUUA	0.012 ± 0.0044
UCCUGCUACAGCUUGCAUAGUUAUUUAGUUA	0.00578 ± 0.0032
UCCUGGAACAGCUUCCUUAGUAUUUAGUUA	0.00362 ± 0.002
UCCUGGUACUGCUUGCAUAGUAUUUAGAUA	0.00378 ± 0.0019
UCCUGGAUCAGGUUGCAUAGUAUUUAGUUA	0.0232 ± 0.0061
UCCUGCUACAGCUUGCAUAGUAUAAAGAAA	0.00337 ± 0.0023
UCCUGGAUCAGGUUGCAUAGUAUUUAGAAA	0.00341 ± 0.0019
UCCUGCUACAGCUUGCAUAGUAUUUAGAAA	0.00439 ± 0.0012
UCCUGGAUGAGCUUGCCAUAGUAUUUAGUUA	0.0035 ± 0.0026
UCCUGGAACAGCAUGCAAAGUAUUUAGUUA	0.0163 ± 0.0061
UCCUGCUACAGCUUGCAUAGUACUUUAGUUA	0.00465 ± 0.0015
UCCUGCUACAGCUUGCAUUGUAUUUUGUUA	0.00346 ± 0.0021
UCCUGGAACUGCUUCCAUAGUAUUUAGUUA	0.00266 ± 0.0013
UCCUGGAACAGCUUGCAUAGCAUUUAGUUA	0.00399 ± 0.0015
UCCUGGAUGAGCUUGCAUACUAUUUAGAUA	0.00231 ± 0.0021
UCCUCCUACAGCUUGGAUAGUAUUUAGAUA	0.00474 ± 0.0018
UCCUGGAUGAGCUAGCAUAGUAUUUAGUUA	0.00597 ± 0.002
UCCUGGAACAGCUAGCAUACUAUUUAGUUA	0.0045 ± 0.0019
UCCUCCUACAGCCUGCAUAGUAUUUAGUUA	0.0698 ± 0.018
